Compound activity deposited in PubChem by Sanford-Burnham Center for Chemical Genomics.
Rows were chosen to be rich in hits. Some 4% of all compounds tested hit in one or more screens of this group.
CF NFkB inh – inhibitors of cystic fibrosis induced NF-kB; hit rate 0.86% among 360,000; KKLEB NF-kB-GFP reporter, PAF-induced, GFP fluorescence overnight; inhibition, % at 5 µM; AID 588850;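 active = at least 50% inhibition at 5 µM, scaled per plate between neutral and stimulator controls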;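 also: PAF is a Pseudomonas aeruginosa culture filtrate used as stimulus; plate controls were PAF-stimulated DMSO wells for no effect and unstimulated DMSO wells for full effect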
Peg3 promoter – inhibitors of Peg3 promoter; HeLa PEG-Prom luciferase reporter, luminescence, overnight; inhibition, % at 20 µM; hit rate 1.7% among 360,000;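 active = inhibition of at least 50% at 20 µM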
KKLEB tox – counter-screen for CF NF-kB inhibitors: cytotoxicity; KKLEB CF airway cells viability, ATPlite luminescence, overnight; stronger effect = lower value; cells stimulated with P. aeruginosa culture filtrate; activity change (cytotoxicity), % at 5 µM; hit rate 0.36% among 360,000;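 active = corrected activity change at or below -50% at 5 µM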
HIF-2a inh – inhibitors of HIF-2a; 786-0 RCC cells HIF-2a reporter, luciferase luminescence, overnight; inhibition, % at 18.8 µM; hit rate 0.72% among 360,000; AID 624352;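 active = inhibition of the luminescence signal of 40% or more relative to plate controls, in a single-dose primary screen at 18.75 µM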
TWEAK Fn14 block – blocks TWEAK-Fn14 interaction in a reporter cell assay; hit rate 2% among 360,000; AID 1159606; inhibition, % at 10 µM; TWEAK-stimulated Fn14 reporter cells, luciferase luminescence, 8 h; in the data active = inhibition above about 50%
TROY NFkB inh – blocks TROY-dependent signaling in reporter cells; Q293 LMP1-TROYcd NF-kB luciferase reporter, 4 h; inhibition, % at 10 µM; hit rate 0.98% among 360,000; AID 1347056;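 active = compounds whose plate-normalised and pattern-corrected inhibition of the luciferase reporter signal at the single screening dose is 50% or more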
* hit, by the source's call; / = no result shown.

SMILES	CF NFkB inh	Peg3 promoter	KKLEB tox	HIF-2a inh	TWEAK Fn14 block	TROY NFkB inh
Cc1cnc(NC(=O)C2(c3ccccc3)CC2)s1	-9	-65	8	-92	-14	-18
CCc1ccccc1NS(=O)(=O)Cc1ccccc1	-3	17	-9	16	12	-1
O=[N+]([O-])c1ccc(/C=N/n2cnc3ccccc32)s1	18	38	-10	-46	54*	-16
OCC[C@@H]1C[C@H](O)[C@@H](O)[C@@]2(OCc3ccc4ccccc4c32)O1	-38	-7	28	11	2	-4
O=C1/C(=C/c2ccc(O)cc2)COc2ccccc21	-1	-95	-1	-31	66*	15
CN(C)CCCNc1nc2cc(-c3cccc(Cl)c3)sc2c(=O)n1C	-43	91*	-9	-54	-47	-19
Nc1ccc(Cn2ccc3c4c(N)nc(N)nc4ccc32)cc1	-48	102*	18	36	-57	4
Cc1cccc(OCC(=O)Nc2nc3ccc([N+](=O)[O-])cc3s2)c1	28	-14	-7	-29	1	59*
COc1ccc(NC(=S)Nc2cccc([N+](=O)[O-])c2)cc1	-14	-48	12	-77	-21	-62
COc1ccccc1OCC(=O)NNC(=O)CSC(=S)N1CCCC1	2	2	-8	-4	-1	12
Cc1onc(-c2ccccc2Cl)c1C(=O)N(C)CC(=O)Nc1ccc(F)c(F)c1F	0	8	20	20	4	3
O=c1c(C=NCCCO)c(-c2ccccc2)[nH]n1-c1nc2ccccc2s1	-12	31	-2	19	77*	34
Cc1cccc(NC(=S)NNc2cccc(Cl)c2)c1	-40	29	26	9	-21	-47
Cc1cc(C)cc(CC(Cc2nc3ccccc3[nH]2)c2nc3ccccc3[nH]2)c1 (configuration not stated)	-4	39	-18	7	56*	52*
CCn1c(SCC(=O)N2CCN(c3ccccc3)CC2)nnc1-c1cc2cc(Cl)ccc2o1	5	3	8	6	47	59*
O=c1/c(=C\c2cccn2-c2ccccc2)sc2nc3ccccc3n12	-11	-246	0	-96	61*	45
S=C(NCCC(c1ccccc1)c1ccccc1)Nc1ccc(Cl)cc1	7	55*	-2	-35	62*	45
Cc1ccc2oc(-c3cccc(N)c3)nc2c1	-48	-100	-1	-70	51*	3
COC(=O)C1=C(C)N(Cc2ccccc2)C(=NCCc2cccnc2)N[C@H]1c1ccc(Br)cc1	29	94*	-22	-12	-15	-4
COc1cccc(Sc2nc(-c3ccccc3)ncc2S(C)(=O)=O)c1	38	-19	-13	-87	91*	71*
CN1CCN(CCCN2c3ccccc3Sc3ccc(Cl)cc32)CC1	42	63*	38	5	-10	7
COc1ccc(CCN(C)c2ccc(S(=O)(=O)N3CCCC3)cn2)cc1OC	9	17	-3	18	-12	-1
c1ccc(CNc2ncnc3c2oc2ccccc23)nc1	12	-187	12	-234	-46	-35
Cc1cc(NCCCN2CCOCC2)n2c(nc3ccccc32)c1C#N	-31	-1	-1	16	-18	-11
O=c1[nH]c(=O)c2cc([N+](=O)[O-])cc([N+](=O)[O-])c2[nH]1	-29	20	0	21	7	68*
SMILES	CF NFkB inh	Peg3 promoter	KKLEB tox	HIF-2a inh	TWEAK Fn14 block	TROY NFkB inh
CN(C)C(=O)CCc1ccc2c3c([nH]c2c1)[C@]1(C)[C@@H](C(=O)N2CCCCC2)C[C@H](CC(=O)NCC24CC5CC(CC(C5)C2)C4)C(=O)N1CC3	8	8	10	6	16	3
O=C(Nc1ccccn1)c1sc2cccc(F)c2c1Cl	-13	-142	-48	-129	63*	13
OC(CNCCc1ccc(C(F)(F)F)cc1)COc1ccc2ccccc2c1 (configuration not stated)	12	101*	-12	15	-13	-24
CCCCOc1ccc(Br)cc1CSC(=N)N	17	105*	-13	14	31	26
CC(C)c1cc(C(=O)NNC(=S)NC2CCCCC2)cs1	-9	-193	-7	-217	50*	49
CN(c1ccc(C(=O)N/N=C/c2cccc([N+](=O)[O-])c2)cc1)S(=O)(=O)c1ccccc1	-12	22	-4	-2	0	5
